Assay results reported in paper PMC11006913.

What follows are sequences tested against T1, NKX2-6 (Homo sapiens, UniProt A6NCS4 118-204, R150C) (assay: PBM; 200 nM protein, PBS). Settings: dsDNA, one strand shown.
T1 sequence: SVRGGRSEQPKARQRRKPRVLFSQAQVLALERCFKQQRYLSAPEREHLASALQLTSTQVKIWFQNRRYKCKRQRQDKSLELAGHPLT

For CCCGGGGA, which binding signal is on record?
The binding signal was 9.42 upbm affinity estimate (log intensity, higher = more binding, comparable within an allelic series).

How did the binding signal turn out when ACCTCCCC was run?
Its binding signal is 9.56 upbm affinity estimate (log intensity, higher = more binding, comparable within an allelic series).

GAGGCGGA was tested. Which binding signal did it give?
The binding signal was 9.49 upbm affinity estimate (log intensity, higher = more binding, comparable within an allelic series).

For ACAGCGGG, which binding signal is on record?
Its binding signal is 9.46 upbm affinity estimate (log intensity, higher = more binding, comparable within an allelic series).

How did the binding signal turn out when CCGGACCC was run?
Its binding signal is 9.31 upbm affinity estimate (log intensity, higher = more binding, comparable within an allelic series).

CGGTTAGC was tested. Which binding signal did it give?
The binding signal was 9.51 upbm affinity estimate (log intensity, higher = more binding, comparable within an allelic series).

CACTCTCA was tested. Which binding signal did it give?
Its binding signal is 10.9 upbm affinity estimate (log intensity, higher = more binding, comparable within an allelic series).

With CGGACGGC as the sequence, how does the binding signal read?
The binding signal was 9.24 upbm affinity estimate (log intensity, higher = more binding, comparable within an allelic series).

ACCGGTGG was tested. Which binding signal did it give?
Its binding signal is 9.26 upbm affinity estimate (log intensity, higher = more binding, comparable within an allelic series).

How did the binding signal turn out when CCGGTAGG was run?
The binding signal was 9.6 upbm affinity estimate (log intensity, higher = more binding, comparable within an allelic series).

With AAGAGTAG as the sequence, how does the binding signal read?
The binding signal was 10.8 upbm affinity estimate (log intensity, higher = more binding, comparable within an allelic series).

GGTCAACC was tested. Which binding signal did it give?
Its binding signal is 9.62 upbm affinity estimate (log intensity, higher = more binding, comparable within an allelic series).

Which binding signal does the source give for CACTCGTC here?
Its binding signal is 10.8 upbm affinity estimate (log intensity, higher = more binding, comparable within an allelic series).

CGCCCGTC was tested. Which binding signal did it give?
Its binding signal is 9.36 upbm affinity estimate (log intensity, higher = more binding, comparable within an allelic series).

How did the binding signal turn out when ATACTTTG was run?
The binding signal was 10.7 upbm affinity estimate (log intensity, higher = more binding, comparable within an allelic series).

For CGCGGGCA, which binding signal is on record?
Its binding signal is 9.67 upbm affinity estimate (log intensity, higher = more binding, comparable within an allelic series).

CACCCCGC was tested. Which binding signal did it give?
Its binding signal is 9.31 upbm affinity estimate (log intensity, higher = more binding, comparable within an allelic series).

How did the binding signal turn out when CACTTGTC was run?
The binding signal was 11.4 upbm affinity estimate (log intensity, higher = more binding, comparable within an allelic series).

For GGGGCCAC, which binding signal is on record?
The binding signal was 9.87 upbm affinity estimate (log intensity, higher = more binding, comparable within an allelic series).

Which binding signal does the source give for GGTCTGCA here?
Its binding signal is 9.86 upbm affinity estimate (log intensity, higher = more binding, comparable within an allelic series).

For GCAGCACC, which binding signal is on record?
The binding signal was 9.59 upbm affinity estimate (log intensity, higher = more binding, comparable within an allelic series).

Which binding signal does the source give for GGTCAGAC here?
The binding signal was 9.52 upbm affinity estimate (log intensity, higher = more binding, comparable within an allelic series).

With GACGCCCC as the sequence, how does the binding signal read?
The binding signal was 9.56 upbm affinity estimate (log intensity, higher = more binding, comparable within an allelic series).

With CTTGCCGC as the sequence, how does the binding signal read?
Its binding signal is 9.53 upbm affinity estimate (log intensity, higher = more binding, comparable within an allelic series).

With GCGGACCA as the sequence, how does the binding signal read?
The binding signal was 9.48 upbm affinity estimate (log intensity, higher = more binding, comparable within an allelic series).

Which binding signal does the source give for CCCGCAGC here?
The binding signal was 9.3 upbm affinity estimate (log intensity, higher = more binding, comparable within an allelic series).

How did the binding signal turn out when TACAAGTA was run?
The binding signal was 11.3 upbm affinity estimate (log intensity, higher = more binding, comparable within an allelic series).

Which binding signal does the source give for ACCGACGC here?
Its binding signal is 9.5 upbm affinity estimate (log intensity, higher = more binding, comparable within an allelic series).

How did the binding signal turn out when CACTTCCA was run?
Its binding signal is 11 upbm affinity estimate (log intensity, higher = more binding, comparable within an allelic series).

CCGTAGCG was tested. Which binding signal did it give?
Its binding signal is 9.34 upbm affinity estimate (log intensity, higher = more binding, comparable within an allelic series).

For AGCCCCTG, which binding signal is on record?
The binding signal was 9.59 upbm affinity estimate (log intensity, higher = more binding, comparable within an allelic series).

For CTACTTTA, which binding signal is on record?
The binding signal was 11 upbm affinity estimate (log intensity, higher = more binding, comparable within an allelic series).

ACGGGGTC was tested. Which binding signal did it give?
The binding signal was 9.58 upbm affinity estimate (log intensity, higher = more binding, comparable within an allelic series).

Which binding signal does the source give for CCCGCCAG here?
The binding signal was 9.62 upbm affinity estimate (log intensity, higher = more binding, comparable within an allelic series).

For CCCAGGGG, which binding signal is on record?
The binding signal was 9.24 upbm affinity estimate (log intensity, higher = more binding, comparable within an allelic series).

Which binding signal does the source give for GCATGCGC here?
Its binding signal is 9.48 upbm affinity estimate (log intensity, higher = more binding, comparable within an allelic series).

With CAAGAGGG as the sequence, how does the binding signal read?
The binding signal was 10.9 upbm affinity estimate (log intensity, higher = more binding, comparable within an allelic series).

Which binding signal does the source give for GGCGGGAC here?
The binding signal was 9.37 upbm affinity estimate (log intensity, higher = more binding, comparable within an allelic series).

GGGCCACC was tested. Which binding signal did it give?
Its binding signal is 9.52 upbm affinity estimate (log intensity, higher = more binding, comparable within an allelic series).
